# Experimental data: PubChem BioAssay
# Results filed as inconclusive are left out. Active and inactive are the calls of the source.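 How the source made its calls, unless noted: active means viability at or under a set limit in both replicates, limit being median viability minus 3 SD (cut at about 48% in these data, passing the limit was not always enough); inconclusive means at or under the limit in just one replicate; inactive means at or above the limit in both replicates.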
# Assays:
# [1] = reducers of endogenous Her2 protein level, primary screen, SKBR3 breast tumor cells, AlphaScreen, ATP viability (AID 461;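 active means Her2 level under about 52% in both replicate screens, with viability over 70% of control, limit read from the data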;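 on Her2 level: lower value means less Her2 protein in the cells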;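 on viability: percent of carrier control wells set as 100% viability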); details: 18-24 h, measured here: SKBR3 viability, ATP luminescence, at 10 µM
# [2] = biological target: Receptor tyrosine-protein kinase erbB-2 (Homo sapiens) (UniProt P04626); assay: as above; details: 18-24 h, at 10 µM, stronger effect = lower value
# [3] = SK-BR-3 cell growth inhibitors, pilot screen, 24 h, human (AID 572;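 active means viability at or below 10% of carrier control in both of two separate runs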;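 further: compound exposure lasted between 18 and 24 h rather than exactly 24 h; 100% = carrier-treated control wells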); details: SK-BR-3 viability, CellTiter-Glo luminescence, at 10 µM, stronger effect = lower value
# [4] = HUVEC growth inhibition – cell-based, human, primary screen (AID 575;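 active means viability at or below 30% in both replicate assays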;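 further: 100% = median of untreated cell wells with 0.1% DMSO on each plate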); details: HUVEC proliferation, CellTiter-Glo luminescence, 72 h; at 10 µM; stronger effect = lower value
# [5] = growth inhibitors of H69AR lung tumor, primary screen, human, duplicate replicates (AID 580); details: H69AR lung tumor cells viability, ATP luminescence, 72 h; at 10 µM; stronger effect = lower value;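 further: 100% = mean luminescence of untreated wells and 0% = no signal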
# [6] = reversal of MRP1-mediated doxorubicin resistance, pilot screen, H69AR cells, doxorubicin co-treatment (AID 601;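 active means viability loss from added drug above about 55%, and viability with drug at most 40%, in both replicates, limit read from the data, passing the limit was not always enough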); details: CellTiter-Glo, 72 h, at 10 µM; for differential viability (reversal): stronger effect = higher value
# [7] = 384-well plate pilot, post-Golgi transport modulator project, inhibition of yeast transport mutant growth (AID 636; in the data active means inhibition above about 31%); details: absorbance 615 nm, about 18 h, stronger effect = higher value
# [8] = growth suppression of yeast trafficking mutant, preliminary HTS, modulators of trafficking downstream of Golgi apparatus project, 1536-format plate, OD 615 nm (AID 637; in the data active means inhibition above about 30%); details: yeast transport mutant growth, absorbance 615 nm, 18 h; stronger effect = higher value
# [9] = OD615 S. cerevisiae growth inhibition, permissive medium, pilot counter-assay, permissive growth control for S. cerevisiae lifespan shortening project (AID 705;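 active means growth inhibition above 25% in both replicates, a cutoff set 3 SD above the mean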); details: OD615, 24 h, at 10 µM, stronger effect = higher value
# [10] = Restrictive medium S. cerevisiae growth inhibition, OD615, pilot screen of yeast lifespan reduction project, restrictive growth control (AID 706;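 active means growth inhibition above a set limit, 3 SD over mean compound inhibition, in both replicates, cut at about 43% in these data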;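 further: modified DeaD lifespan yeast strain shifted to restrictive glucose medium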); details: OD615, 48 h, at 10 µM, stronger effect = higher value
# [11] = viability gain of MRP-1-high H69AR cells under doxorubicin, pilot screen, MRP-1 activator project, CellTiter-Glo, duplicate (AID 807;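 active means viability increase at or above a cutoff of the median across tested compounds plus 3 SD, cut at about 8.5% in these data, passing the limit was not always enough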;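 further: compound pretreatment 18-22 h then 72 h combined with doxorubicin; 0% = doxorubicin alone and 100% = vehicle without doxorubicin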); details: H69AR viability with doxorubicin, CellTiter-Glo luminescence; at 10 µM; stronger effect = higher value
# [12] = growth suppression of beta-catenin knockout HCT116, pilot screen, human colon tumor cells (AID 823;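 active means cell viability at or below a set limit in both duplicate runs, the limit being the all-compound median minus 4 SD, cut at about 23% in these data, passing the limit was not always enough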;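 further: 0% = wells killed by 20 µM Hyamine and 100% = untreated DMSO cell wells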); details: CellTiter-Glo, 60 h, at 10 µM, stronger effect = lower value
# [13] = growth suppression of PTEN-deleted HCT116, pilot screen, cell-based, HCT116 clonal line, CellTiter-Glo (AID 824;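 active means viability at or below 27.92% in each of two runs, the all-compound median minus 4 SD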;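 further: 0% = 20 µM Hyamine control and 100% = vehicle cell control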); details: 60 h, at 10 µM, stronger effect = lower value
# [14] = inhibitors of the yeast RAM network, pilot screen, dse1pr::URA3 reporter, 5-FOA selection (AID 869;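 active means inhibition over a set limit, the all-compound mean plus 3 SD, in both replicate runs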;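 further: 0% = DMSO wells with no growth and 100% = 10 µM 1-NA-PP1 with full growth; RAM network block rescues cells from 5-FOA so hits raise OD615 growth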); details: S. cerevisiae dse1pr::URA3 5-FOA growth, OD615, 2 d; at 10 µM; stronger effect = higher value; strain carries analog-sensitive mutant Cbk1 kinase
# [15] = RAM signaling pathway blockade in yeast – S. cerevisiae, Pdr1DBD-CYC8 efflux-inhibited sensitized strain, primary screen (AID 1298;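 active means RAM network inhibition above 8.4% in each of two replicates, 3 SD over the compound average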;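 further: 0% = DMSO untreated cells without growth and 100% = 10 µM 1-NA-PP1 full growth; higher means more yeast growth rescued from 5-FOA killing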); details: S. cerevisiae cbk1-as DSE1-URA3 strain, 5-FOA growth OD615, 2 d; at 50 µM; stronger effect = higher value
# [16] = H69AR cells + 2 uM doxorubicin, measured here: viability with 2 uM doxorubicin, stronger effect = lower value
# [17] = H69AR cells, compound alone cytotoxicity
# Receptor tyrosine-protein kinase erbB-2 (Homo sapiens), sequence (P04626 whole entry, looked up): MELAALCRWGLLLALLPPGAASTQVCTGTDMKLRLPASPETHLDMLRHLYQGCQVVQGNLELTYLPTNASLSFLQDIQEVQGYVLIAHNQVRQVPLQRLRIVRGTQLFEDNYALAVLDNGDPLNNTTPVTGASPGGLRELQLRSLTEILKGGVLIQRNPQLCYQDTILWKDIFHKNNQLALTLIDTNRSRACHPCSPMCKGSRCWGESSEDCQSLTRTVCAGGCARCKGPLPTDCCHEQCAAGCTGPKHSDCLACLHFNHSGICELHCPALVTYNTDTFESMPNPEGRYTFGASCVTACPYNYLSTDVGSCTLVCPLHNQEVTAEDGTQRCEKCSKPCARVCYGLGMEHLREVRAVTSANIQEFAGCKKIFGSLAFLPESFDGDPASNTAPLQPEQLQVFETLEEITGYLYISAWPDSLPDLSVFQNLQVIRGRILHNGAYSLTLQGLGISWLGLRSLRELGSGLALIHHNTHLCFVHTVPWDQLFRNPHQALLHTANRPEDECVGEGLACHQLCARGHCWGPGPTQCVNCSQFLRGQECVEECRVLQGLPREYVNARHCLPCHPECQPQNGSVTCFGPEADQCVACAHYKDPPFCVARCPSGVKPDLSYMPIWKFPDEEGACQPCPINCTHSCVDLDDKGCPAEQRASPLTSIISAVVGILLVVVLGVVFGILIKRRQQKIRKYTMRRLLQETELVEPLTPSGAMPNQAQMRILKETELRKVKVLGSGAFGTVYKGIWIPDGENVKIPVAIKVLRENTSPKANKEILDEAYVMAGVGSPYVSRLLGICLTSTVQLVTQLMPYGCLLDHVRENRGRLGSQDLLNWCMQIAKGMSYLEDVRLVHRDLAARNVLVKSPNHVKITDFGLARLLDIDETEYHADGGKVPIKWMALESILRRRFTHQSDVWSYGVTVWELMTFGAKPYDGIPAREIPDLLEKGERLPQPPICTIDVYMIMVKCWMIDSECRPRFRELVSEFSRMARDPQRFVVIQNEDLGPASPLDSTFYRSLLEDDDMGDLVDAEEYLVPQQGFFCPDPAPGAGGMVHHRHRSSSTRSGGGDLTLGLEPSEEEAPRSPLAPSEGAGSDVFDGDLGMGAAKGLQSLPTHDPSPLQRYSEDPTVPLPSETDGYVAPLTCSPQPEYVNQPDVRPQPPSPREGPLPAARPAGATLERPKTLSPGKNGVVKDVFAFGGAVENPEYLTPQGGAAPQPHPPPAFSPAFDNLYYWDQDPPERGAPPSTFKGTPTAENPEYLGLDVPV
SMILES,viability [1] [%],Her2 level [2],viability [3],viability [4],viability [5],differential viability (reversal) ([6]; H69AR cells + 2 uM doxorubicin),"viability [6, 16] [%]","viability [6, 17] [%]",inhibition [7],inhibition [8],growth inhibition [9],growth inhibition [10],viability increase [11],viability [12],viability [13],inhibition [14],RAM network inhibition [15]
CCOn1c(=O)c(=O)n(OCc2ccccc2)c2ccccc21,86.5,88% (inactive),86.5% (inactive),78.5% (inactive),83.6% (inactive),9.08% (inactive),74.5,83.6,-2.05% (inactive),-6.33% (inactive),-14% (inactive),-6.63% (inactive),-3.35% (inactive),95.8% (inactive),92% (inactive),2.35% (inactive),3.12% (inactive)
COc1ccc(C2CC(c3ccc(Cl)cc3Cl)Nc3nc(N)nn32)cc1 (stereo not drawn),94,92% (inactive),94% (inactive),115% (inactive),94% (inactive),3.8% (inactive),90.2,94,-1.67% (inactive),-0.5% (inactive),12.9% (inactive),31.5% (inactive),0.19% (inactive),85.3% (inactive),73.3% (inactive),2.17% (inactive),8.01% (inactive)
CCOC(=O)N1CCC(N2C(=O)c3ccccc3C2Nc2cc(Cl)c(OC)cc2OC)CC1 (stereo not drawn),92.5,114% (inactive),92.5% (inactive),91.6% (inactive),78.2% (inactive),14% (inactive),64.2,78.2,-4.8% (inactive),0.83% (inactive),3.33% (inactive),4.05% (inactive),-4.45% (inactive),77.8% (inactive),76% (inactive),0.285% (inactive),3.54% (inactive)
COC(=O)CSc1nc2nc(C)cc(C)n2n1,99,96.5% (inactive),99% (inactive),88.8% (inactive),99.7% (inactive),5.46% (inactive),94.3,99.7,-3.73% (inactive),3.17% (inactive),-2.5% (inactive),1.47% (inactive),-0.51% (inactive),97.7% (inactive),91.2% (inactive),2.01% (inactive),2.93% (inactive)
Cn1c(=O)c2c(nc(SCCOc3ccc4ccc(=O)oc4c3)n2C)n(C)c1=O,98.5,91.5% (inactive),98.5% (inactive),102% (inactive),104% (inactive),14.3% (inactive),89.6,104,-2.93% (inactive),-1.97% (inactive),-4.61% (inactive),1.18% (inactive),1.22% (inactive),99% (inactive),103% (inactive),0.27% (inactive),2.41% (inactive)
COc1ccc2c(c1OC)C(=O)OC2CC(=O)c1ccc(O)cc1 (stereo not drawn),100,111% (inactive),100% (inactive),106% (inactive),87.3% (inactive),-3.06% (inactive),90.4,87.3,1.3% (inactive),-4.17% (inactive),-11.6% (inactive),-10.6% (inactive),-0.29% (inactive),102% (inactive),107% (inactive),0.365% (inactive),4.28% (inactive)
CCCSCCCNC(=O)Cn1cc2c(n1)CCC(C)C2 (stereo not drawn),99.5,106% (inactive),99.5% (inactive),101% (inactive),98.8% (inactive),7.85% (inactive),91,98.8,4.49% (inactive),-0.67% (inactive),3.59% (inactive),1.5% (inactive),-0.9% (inactive),102% (inactive),95.7% (inactive),0.775% (inactive),1.33% (inactive)
COc1ccc(-c2nc(CCNC(=O)c3ccco3)cs2)cc1OC,96.5,102% (inactive),96.5% (inactive),89.2% (inactive),77.9% (inactive),0.52% (inactive),77.4,77.9,-4.67% (inactive),-2.95% (inactive),-4.64% (inactive),-8.75% (inactive),-3.3% (inactive),95.3% (inactive),87.7% (inactive),0.415% (inactive),-1.56% (inactive)
CCOC(=O)Cn1ncc(-c2ccccc2)c1N,101,72% (inactive),101% (inactive),102% (inactive),93% (inactive),7.02% (inactive),86,93,-7.95% (inactive),-1.43% (inactive),2.3% (inactive),-2.13% (inactive),0.83% (inactive),100% (inactive),94.5% (inactive),1.83% (inactive),2.21% (inactive)
CC1(C)CC(=O)c2cnc(NC(=O)Cc3ccc(Cl)cc3)nc2C1,71.5,96.5% (inactive),71.5% (inactive),96.2% (inactive),100% (inactive),10.6% (inactive),89.6,100,-9.46% (inactive),-0.98% (inactive),-5.41% (inactive),-16.6% (inactive),2.03% (inactive),94.4% (inactive),90.6% (inactive),2.17% (inactive),5.3% (inactive)
COc1ccc(S(=O)(=O)N2Cc3ccccc3CC2C(=O)Nc2ccc(O)cc2)cc1OC (stereo not drawn),91,106% (inactive),91% (inactive),76.3% (inactive),77.4% (inactive),1.23% (inactive),76.2,77.4,-4.27% (inactive),-0.83% (inactive),-18.6% (inactive),-18.4% (inactive),-4.42% (inactive),96.6% (inactive),87.5% (inactive),1.39% (inactive),11.6% (inactive)
Oc1ccc(-c2n[nH]c(=S)n2Cc2ccccc2)cc1,90.5,120% (inactive),90.5% (inactive),112% (inactive),105% (inactive),2.54% (inactive),102,105,5.45% (inactive),-2.83% (inactive),5.8% (inactive),-5.84% (inactive),-1.84% (inactive),101% (inactive),91.2% (inactive),0.655% (inactive),-0.9% (inactive)
CCCN(CCC)CCNC(=O)c1cc2c(=O)n(C)c3ccccc3c2n1C,89,98.5% (inactive),89% (inactive),57.5% (inactive),77.1% (inactive),13% (inactive),64,77.1,-2.53% (inactive),1.67% (inactive),6.58% (inactive),1.31% (inactive),-6.19% (inactive),69.6% (inactive),73.4% (inactive),1.12% (inactive),0.57% (inactive)
CCN1CCN(Cc2nc3c(c(=O)n(C)c(=O)n3C)n2CC(=O)c2ccccc2)CC1,100,108% (inactive),100% (inactive),95.5% (inactive),98.5% (inactive),2.67% (inactive),95.8,98.5,-4.13% (inactive),-0.33% (inactive),5% (inactive),-14% (inactive),-1.56% (inactive),100% (inactive),105% (inactive),1.33% (inactive),3.98% (inactive)
CCCCn1c(SCC(=O)OCC)nc2c1c(=O)[nH]c(=O)n2C,100,93% (inactive),100% (inactive),96.8% (inactive),97.3% (inactive),0.46% (inactive),96.8,97.3,-2.53% (inactive),0.33% (inactive),0.935% (inactive),1.66% (inactive),-2.5% (inactive),94.4% (inactive),91.6% (inactive),1.31% (inactive),0.35% (inactive)
Cn1c(=O)cc(NCCc2ccccc2)[nH]c1=O,97,93.5% (inactive),97% (inactive),50.3% (inactive),42.9% (active),-37.3% (inactive),80.2,42.9,-1.82% (inactive),-8.36% (inactive),-9.86% (inactive),2.05% (inactive),-5.4% (inactive),87.5% (inactive),88.3% (inactive),0.595% (inactive),3.06% (inactive)
CC1Cc2nc(SCC(=O)Nc3nccs3)n(C)c(=O)c2S1 (stereo not drawn),90,89% (inactive),90% (inactive),72.7% (inactive),77.8% (inactive),-0.05% (inactive),77.8,77.8,-5.07% (inactive),-1.67% (inactive),-2.9% (inactive),-5.05% (inactive),-2.52% (inactive),105% (inactive),96.7% (inactive),1.56% (inactive),6.27% (inactive)
CCOC(=O)N1CCC(NC(=O)Cn2c3c(c(-c4ccccc4Cl)cc2=O)CCC3)CC1,94.5,92.5% (inactive),94.5% (inactive),123% (inactive),89.7% (inactive),0.145% (inactive),89.6,89.7,-6.67% (inactive),-1.67% (inactive),-9.94% (inactive),-0.355% (inactive),-0.33% (inactive),88.8% (inactive),91.9% (inactive),2.06% (inactive),4.05% (inactive)
Cc1onc(-c2c(Cl)cccc2Cl)c1C(=O)NCC1CCCO1 (stereo not drawn),111,104% (inactive),111% (inactive),97.7% (inactive),111% (inactive),16% (inactive),95.2,111,-4.59% (inactive),-5.74% (inactive),6.24% (inactive),-5.78% (inactive),-1.12% (inactive),91.7% (inactive),92.9% (inactive),-1.21% (inactive),-0.45% (inactive)
